Composite z-score and z-score data for five compounds are collected here from PubChem BioAssay.

Molecules are shown by their SMILES. Calls of active or inactive are those of the source.

Assay [1] in a line: binders of probe aFSTL3 on microarray, primary screen, stem cell growth factor project, biochemical, small-molecule microarray, fluorescence 635/667 (AID 1064).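 Note: measures binding of the biotinylated anti-FSTL3 antibody to printed compounds.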 The settings on record: higher = more signal.
Assay [2] in a line: binders from COS7 lysate, DM2A8 probe, primary screen, torsin A project, cell lysate, small-molecule microarray, fluorescence 635/667 (AID 1065). The settings on record: higher = more signal, COS7 lysate expressing mutant human TOR1A.
Assay [3] can be described thus: binders of probe aFGF2 on microarray, primary screen, stem cell growth factor project, biochemical, small-molecule microarray, fluorescence 635/667 (AID 1067).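 Note: measures binding of biotinylated aFGF2 protein to printed compounds on slides; z-score merges feature fluorescence and signal-to-noise across triplicate slides.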 Conditions: higher = more signal.
Assay [4] in a line: binders of probe aFGF10 on microarray, primary screen, stem cell growth factor project, biochemical, small-molecule microarray, fluorescence 635/667 (AID 1071).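 Note: score merges 667 nm spot intensity and signal to noise from triplicate slides.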 Conditions: higher = more signal.
The target in assay [5] is Neurogenic locus notch homolog protein 2 (Homo sapiens) (UniProt Q04721). Nature of the assay: Notch2 binders on small-molecule microarrays, primary screen, biochemical, small-molecule microarray, 635 nm fluorescence, stem cell growth factors (AID 1073). Conditions: Notch2 binding, higher = more signal.
For assay [6], the target named is Pro-neuregulin-1, membrane-bound isoform (Homo sapiens) (UniProt Q02297). Nature of the assay: NRG1 binders on small-molecule microarrays, primary screen, psychiatric disease protein project, biochemical, small-molecule microarray, fluorescence 635/667 (AID 1075).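 Note: score combines 667 nm spot fluorescence with signal to noise.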 Conditions: NRG1 binding, 635 nm fluorescence, higher = more signal.
Chain of Pro-neuregulin-1, membrane-bound isoform (Homo sapiens) (Q02297 whole entry, looked up, the tested form may be a part, canonical isoform): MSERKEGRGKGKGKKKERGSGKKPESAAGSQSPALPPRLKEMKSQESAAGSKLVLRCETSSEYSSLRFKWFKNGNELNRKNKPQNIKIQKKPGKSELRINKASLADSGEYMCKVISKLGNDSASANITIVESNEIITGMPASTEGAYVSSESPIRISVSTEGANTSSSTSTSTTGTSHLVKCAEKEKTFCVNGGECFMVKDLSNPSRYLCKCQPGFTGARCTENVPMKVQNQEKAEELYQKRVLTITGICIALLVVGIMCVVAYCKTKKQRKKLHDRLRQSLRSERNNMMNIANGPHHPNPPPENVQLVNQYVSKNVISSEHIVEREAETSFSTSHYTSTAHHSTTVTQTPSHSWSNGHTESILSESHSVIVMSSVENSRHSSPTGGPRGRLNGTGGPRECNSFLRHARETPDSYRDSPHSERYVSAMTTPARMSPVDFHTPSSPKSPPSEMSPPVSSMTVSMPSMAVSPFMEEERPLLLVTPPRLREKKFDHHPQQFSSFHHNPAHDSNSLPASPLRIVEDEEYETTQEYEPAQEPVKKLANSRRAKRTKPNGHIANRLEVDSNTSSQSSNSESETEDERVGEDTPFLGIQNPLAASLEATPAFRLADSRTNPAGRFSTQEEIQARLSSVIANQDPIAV
Assay [7] concerns Neuregulin-1 EGF-like domain. As to the kind of experiment: binders of neuregulin-1 EGF-like domain, primary screen, biochemical, small-molecule microarray, 635 nm fluorescence (AID 1081).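 Note: binding of the protein to compounds printed on small-molecule microarray slides.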 The settings on record: small-molecule microarray binding, higher = more signal.
Assay [8] can be described thus: FRG1 promoter luciferase signal modulators, primary screen, FRG1 inhibition for FSHD, cell-based, C2C12 myotubes, firefly/Renilla luciferase, luminescence (AID 1084). Conditions: higher = more signal, called active from +8 up or from −8 down.
Assay [9] in a line: binders of probe aFST on microarray, primary screen, stem cell growth factor project, biochemical, small-molecule microarray, fluorescence 635/667 (AID 1086).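 Note: score merges 667 nm fluorescence with signal-to-noise of each printed compound spot.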 The settings on record: higher = more signal.
Assay [10] is described as follows: binders of probe aHhip on microarray, primary screen, stem cell growth factor project, biochemical, small-molecule microarray, fluorescence 635/667 (AID 1087).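 Note: score merges spot fluorescence at 667nm with spot signal to noise ratio.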 The settings on record: higher = more signal.
The subject of assay [11] is PRMT1 (protein arginine N-methyltransferase 1). As to the kind of experiment: PRMT1 binders on small-molecule microarrays, primary screen, biochemical, small-molecule microarray, 635 nm fluorescence (AID 1088).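 Note: binding of Prmt1 protein to compounds spotted on small-molecule microarray slides.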 The settings on record: small-molecule microarray binding, higher = more signal.
Assay [12] is described as follows: yeast growth modulation, basal conditions, primary screen, YJM789 clinical isolate, OD600, 24 h (AID 1089).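 Note: growth of clinical yeast isolate S. cerevisiae YJM 789 seeded 1000 cells per well; test concentration not given here.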 The settings on record: S. cerevisiae YJM789 growth, higher = more signal, called active from +8 up or from −8 down.
The nature of assay [13]: fission yeast growth modulation, primary screen, strain 972, OD600, 24 h, no modulator (AID 1090).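 Note: basal condition with compound alone and no growth modifier present; test concentration not given here.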 Conditions: S. pombe 972 growth, higher = more signal, called active from +8 up or from −8 down.
Assay [14] can be described thus: S. cerevisiae growth modulation with rapamycin, primary screen, strain BY4716, OD600, 96 h (AID 1091). Note: test concentration not given here. Conditions: higher = more signal, called active from +8 up or from −8 down.
Assay [15] has as its target Torsin-1A-interacting protein 2 (Homo sapiens) (UniProt Q8NFQ8). Nature of the assay: LULL1 binders on small-molecule microarray, primary screen, cell lysate, human LULL1 lysate, 635/667 nm fluorescence (AID 1092).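 Note: probe is lysate of COS7 cells overexpressing human LULL1; score merges per-feature 667 nm fluorescence with signal-to-noise.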 Conditions: hLULL1 lysate binding, 635 nm fluorescence, higher = more signal.
Assay [16] can be described thus: E. coli growth modulation, two-sided OD650, primary screen, E. coli filamentation project, strain DRC41, 24 h (AID 1093).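 Note: MC1000 strain lacking acrAB efflux and sulA so SOS filamentation is blocked; test concentration not given here.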 The settings on record: OD650, 24 h, higher = more signal, called active from +8 up or from −8 down.
The nature of assay [17]: small-molecule microarray binders of probe aLefty2, primary screen, biochemical, biotinylated probe, 635/667 nm fluorescence (AID 1094).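 Note: score merges spot fluorescence near 667 nm with spot signal-to-noise ratio.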 The settings on record: higher = more signal.
In assay [18] the test system is Noggin (protein binding on small-molecule microarray). Nature of the assay: Noggin binders on small-molecule microarray, primary screen, biochemical, 635/667 nm fluorescence (AID 1095).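 Note: score merges 667 nm feature fluorescence with signal to noise over triplicate slides.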 Conditions: 635 nm fluorescence, higher = more signal.
The target of assay [19] is Neurogenic locus notch homolog protein 3 (Homo sapiens) (UniProt Q9UM47). As to the kind of experiment: NOTCH3 binders on small-molecule microarray, primary screen, biochemical, 635/667 nm fluorescence (AID 1096). Conditions: NOTCH3 binding, 635 nm fluorescence, higher = more signal.
Chain of Neurogenic locus notch homolog protein 3 (Homo sapiens) (Q9UM47 whole entry, looked up): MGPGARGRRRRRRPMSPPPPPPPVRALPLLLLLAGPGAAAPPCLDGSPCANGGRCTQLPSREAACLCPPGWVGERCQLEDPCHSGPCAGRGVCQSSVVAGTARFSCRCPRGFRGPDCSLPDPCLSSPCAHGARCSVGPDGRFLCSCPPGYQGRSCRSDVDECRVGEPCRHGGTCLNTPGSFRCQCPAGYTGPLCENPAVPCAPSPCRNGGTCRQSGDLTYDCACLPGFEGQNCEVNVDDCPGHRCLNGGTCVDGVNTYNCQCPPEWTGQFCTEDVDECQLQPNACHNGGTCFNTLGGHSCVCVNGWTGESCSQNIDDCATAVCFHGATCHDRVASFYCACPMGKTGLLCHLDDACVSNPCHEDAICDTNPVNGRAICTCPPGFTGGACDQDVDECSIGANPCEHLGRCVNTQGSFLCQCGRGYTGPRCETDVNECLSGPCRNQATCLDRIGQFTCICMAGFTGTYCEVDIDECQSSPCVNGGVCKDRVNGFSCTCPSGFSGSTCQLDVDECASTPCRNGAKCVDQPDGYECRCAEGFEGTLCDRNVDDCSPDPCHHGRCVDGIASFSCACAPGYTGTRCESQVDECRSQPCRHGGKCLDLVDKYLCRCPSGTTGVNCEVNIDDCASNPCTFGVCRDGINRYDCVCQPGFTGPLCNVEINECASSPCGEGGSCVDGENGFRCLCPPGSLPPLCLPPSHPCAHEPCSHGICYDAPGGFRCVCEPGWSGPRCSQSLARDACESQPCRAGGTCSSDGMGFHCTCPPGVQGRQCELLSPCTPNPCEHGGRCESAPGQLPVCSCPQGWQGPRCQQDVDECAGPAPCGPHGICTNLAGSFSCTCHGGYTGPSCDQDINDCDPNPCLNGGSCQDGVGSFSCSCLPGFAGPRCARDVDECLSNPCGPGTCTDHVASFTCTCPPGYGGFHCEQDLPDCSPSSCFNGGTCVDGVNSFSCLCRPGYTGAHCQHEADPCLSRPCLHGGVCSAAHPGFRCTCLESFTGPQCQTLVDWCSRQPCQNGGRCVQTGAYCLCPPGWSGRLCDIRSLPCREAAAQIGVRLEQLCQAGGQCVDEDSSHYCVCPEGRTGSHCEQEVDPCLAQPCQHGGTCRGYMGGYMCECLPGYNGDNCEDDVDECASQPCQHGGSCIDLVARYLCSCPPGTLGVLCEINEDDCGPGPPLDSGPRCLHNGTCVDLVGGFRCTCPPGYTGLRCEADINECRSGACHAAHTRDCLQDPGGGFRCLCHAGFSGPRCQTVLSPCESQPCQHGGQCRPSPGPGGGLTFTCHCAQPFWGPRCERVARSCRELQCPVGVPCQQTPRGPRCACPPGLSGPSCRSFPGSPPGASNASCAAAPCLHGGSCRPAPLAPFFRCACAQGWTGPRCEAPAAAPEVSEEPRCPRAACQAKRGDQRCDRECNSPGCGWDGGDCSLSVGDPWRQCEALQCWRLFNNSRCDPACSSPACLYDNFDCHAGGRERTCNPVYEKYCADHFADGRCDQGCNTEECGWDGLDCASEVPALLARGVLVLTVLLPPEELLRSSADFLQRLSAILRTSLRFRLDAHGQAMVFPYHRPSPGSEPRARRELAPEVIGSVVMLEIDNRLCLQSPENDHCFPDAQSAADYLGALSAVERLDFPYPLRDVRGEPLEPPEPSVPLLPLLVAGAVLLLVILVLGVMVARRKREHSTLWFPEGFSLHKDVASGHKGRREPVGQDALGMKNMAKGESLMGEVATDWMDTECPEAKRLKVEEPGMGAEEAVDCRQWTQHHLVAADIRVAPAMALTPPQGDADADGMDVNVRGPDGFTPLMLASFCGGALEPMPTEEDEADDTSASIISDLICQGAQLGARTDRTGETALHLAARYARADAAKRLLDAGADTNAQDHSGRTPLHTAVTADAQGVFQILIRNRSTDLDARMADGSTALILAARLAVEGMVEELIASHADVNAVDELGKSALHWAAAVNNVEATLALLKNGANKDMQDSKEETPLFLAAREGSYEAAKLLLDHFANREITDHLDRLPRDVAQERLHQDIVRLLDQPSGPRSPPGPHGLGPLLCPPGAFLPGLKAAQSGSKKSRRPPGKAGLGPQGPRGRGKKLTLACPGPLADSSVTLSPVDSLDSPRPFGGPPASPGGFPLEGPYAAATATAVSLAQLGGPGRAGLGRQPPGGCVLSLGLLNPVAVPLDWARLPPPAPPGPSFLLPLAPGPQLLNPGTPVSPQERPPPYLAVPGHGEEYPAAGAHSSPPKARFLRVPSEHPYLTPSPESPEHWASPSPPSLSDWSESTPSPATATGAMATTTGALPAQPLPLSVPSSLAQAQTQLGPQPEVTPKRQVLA
Assay [20] can be described thus: small-molecule microarray binders of probe aEGFR, primary screen, biochemical, biotinylated probe, 635/667 nm fluorescence (AID 1097).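 Note: probe is a biotinylated anti-EGFR antibody binding compounds printed on slides; score combines fluorescence near 667 nm and signal to noise of each spot.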 The settings on record: higher = more signal.

Chain of Torsin-1A-interacting protein 2 (Homo sapiens) (Q8NFQ8 whole entry, looked up): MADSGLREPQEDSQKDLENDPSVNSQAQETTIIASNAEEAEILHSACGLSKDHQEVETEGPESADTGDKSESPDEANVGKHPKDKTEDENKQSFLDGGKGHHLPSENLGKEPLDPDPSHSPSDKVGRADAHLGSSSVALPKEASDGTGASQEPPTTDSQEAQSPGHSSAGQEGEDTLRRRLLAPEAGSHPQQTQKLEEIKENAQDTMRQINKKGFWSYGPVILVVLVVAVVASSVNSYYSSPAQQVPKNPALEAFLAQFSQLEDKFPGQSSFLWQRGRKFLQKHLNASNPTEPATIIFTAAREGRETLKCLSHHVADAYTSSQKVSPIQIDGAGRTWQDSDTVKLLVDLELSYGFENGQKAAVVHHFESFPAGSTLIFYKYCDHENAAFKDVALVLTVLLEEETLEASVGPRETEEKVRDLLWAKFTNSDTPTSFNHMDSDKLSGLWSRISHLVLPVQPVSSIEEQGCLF

Take `CC(C)CNC(=O)[C@@]1(c2ccc([N+](=O)[O-])cc2)CC(=O)N(C(C)C)[C@@H]1c1ccc(CO)cc1`: the composite z-score is 0.722 in [1]; -0.187 in [2]; -0.137 in assay [3]; -0.138 in assay [4]; -0.205 in [5]; 1.95 in [6]. Besides, the composite z-score in assay [7] is 0.55; in assay [9] it was -0.761; in assay [10] it was -0.0252; in assay [11] it was 0.808; in assay [15], 2.03; in assay [17] it was -0.147. Besides, the composite z-score was -0.641 in assay [18], -0.143 in assay [19] and -0.13 in assay [20]. Also, the z-score in assay [8] is -0.696 (inactive); in assay [12] it was -0.655 (inactive); in assay [13], -0.182 (inactive); in [14], -0.812 (inactive); in [16] it was 0.738 (inactive).

As to `CC(C)C[C@H]1NC(=O)[C@H](C)NC(=O)[C@@]23C(=O)N[C@@H](Cc4ccccc4)C2[C@H](C)[C@@]2(C)O[C@H]2C3/C=C/C/C=C\CNC1=O` (stereo not given in full), the composite z-score in [1] was -0.021; in [2], 0.366; in assay [3], -0.104; in assay [4], -0.0496; in assay [5], -0.465; in assay [6], 0.0659. Besides, the composite z-score in assay [7] is 0.511; in [9] it was -0.521; in assay [10], -0.54; in [11], 0.653; in assay [15] it was 2.44; in assay [17] it was -0.27. The figures for the composite z-score in [18], in [19] and in [20] were -0.344, 0.0715 and -0.158, respectively. Also, the z-score in assay [8] was 0.171 (inactive); in assay [12], -1.14 (inactive); in [13], -1.25 (inactive); in [14], -1.07 (inactive); in [16], -0.847 (inactive).

With `Cc1ccc(N2C(=O)c3ccccc3[C@](C)(C(=O)NC(C)C)[C@@H]2c2ccc(CO)cc2)nc1`, the composite z-score in [1] is 1.57; in assay [2], -1.06; in [3] it was -0.254; in [4] it was -1.11; in [5], -1.61; in [6], -1.55. Besides, the composite z-score was 0.787 in assay [7]; -0.927 in [9]; 0.119 in assay [10]; 0.595 in [11]; 3.07 in assay [15]; -0.0153 in assay [17]. Also, the values for the composite z-score in assay [18], in [19] and in assay [20] were -2.13, -0.572 and -0.36, respectively. Besides, the z-score was -0.0923 (inactive) in assay [8]; -0.273 (inactive) in assay [12]; -1.14 (inactive) in [13]; -1.8 (inactive) in [14]; 1.19 (inactive) in assay [16].

Regarding `COC(=O)[C@H]1N=C(c2ccc(OCCCO)cc2)O[C@H]1c1ccccc1CN=[N+]=[N-]`, the composite z-score in assay [1] is 1.03; in [2] it was -0.872; in assay [3] it was 0.0544; in [4], -0.202; in assay [5] it was -0.525; in assay [6], 0.526. Moreover, the composite z-score in assay [7] came out at 0.591; in [9] it was 0.906; in assay [10], 0.334; in assay [11] it was 0.943; in [15], 1.84; in assay [17], 0.992. The figures for the composite z-score in assay [18], in assay [19] and in [20] were -0.0277, 0.27 and -0.131, respectively. Moreover, the z-score in [8] was 4.14 (inactive); in [12], -0.363 (inactive); in [13] it was -0.225 (inactive); in assay [14] it was 0.444 (inactive); in assay [16], 0.887 (inactive).

As for `C=C[C@H](C)[C@H](OC(=O)Nc1ccc(SC)cc1)c1ccc(O)c2ccccc12`, the composite z-score is -0.0571 in [1]; -0.0235 in assay [2]; 0.0243 in assay [3]; -0.624 in [4]; -0.718 in assay [5]; 0.583 in [6]. In addition, the composite z-score in [7] is 1.05; in [9], -0.744; in [10], -0.268; in assay [11], 0.214; in assay [15] it was 0.803; in assay [17], -0.125. Also, the composite z-score is 0.174 in [18], -0.673 in assay [19] and -0.305 in assay [20]. For the same compound, the z-score in assay [8] was 2.77 (inactive); in assay [12], -21.7 (active); in assay [13], -20.8 (active); in assay [14] it was -2.22 (inactive); in assay [16] it was 0.949 (inactive).
